Results published in PubChem BioAssay AID1159580 (chemical genetic matrix, 2015).
Out of some 5,500 compounds screened, about 2,000 (36%) were called active. Not shown: some 18% with an inconclusive outcome. Cut-off read from the data, not from the text of the source: active = normalized growth mostly below about 0.91 (no sharp cut-off); inconclusive = no clear call, values can overlap the other calls; inactive = mostly above about 0.92. The list shows a part of the results.

Test: chemical genetic growth profiling, strain panel (AID 1159580);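 note: tested at 20 µM; growth read once vehicle control cultures reached saturation at 30 °C; 1 = growth at the plate median or of vehicle wells; lower values mean less growth of the strain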
Details: growth OD
[1] = S. cerevisiae deletion strains, locus YAL013W, strain DEP1, stronger effect = lower value
[2] = S. cerevisiae deletion strains, locus YDR150W, strain NUM1, stronger effect = lower value
[3] = S. cerevisiae deletion strains, locus YGR078C, strain PAC10, stronger effect = lower value
[4] = S. cerevisiae deletion strains, locus YMR263W, strain SAP30, stronger effect = lower value
[5] = S. cerevisiae deletion strains, locus YNL153C, strain GIM3, stronger effect = lower value
[6] = S. cerevisiae deletion strains, locus YPL055C, strain LGE1, stronger effect = lower value

Measured: normalized growth

COc1ccccc1N1CCN(S(=O)(=O)c2cc(C)c(Cl)cc2C)CC1
inactive: [1] 0.985 | S. cerevisiae deletion strains, locus YBR229C, strain ROT2, stronger effect = lower value 0.991 | S. cerevisiae deletion strains, locus YDL101C, strain DUN1, stronger effect = lower value 0.957 | [2] 0.958 | S. cerevisiae deletion strains, locus YEL061C, strain CIN8, stronger effect = lower value 0.994 | [3] 0.97 | S. cerevisiae deletion strains, locus YHR030C, strain SLT2, stronger effect = lower value 1.01 | S. cerevisiae deletion strains, locus YHR087W, strain rtc3, stronger effect = lower value 0.959 | S. cerevisiae deletion strains, locus YJL187C, strain SWE1, stronger effect = lower value 0.991 | S. cerevisiae deletion strains, locus YJR043C, strain POL32, stronger effect = lower value 1 | S. cerevisiae deletion strains, locus YJR075W, strain HOC1, stronger effect = lower value 0.989 | S. cerevisiae deletion strains, locus YKL190W, strain CNB1, stronger effect = lower value 0.987 | S. cerevisiae deletion strains, locus YLR039C, strain RIC1, stronger effect = lower value 0.981 | S. cerevisiae deletion strains, locus YLR058C, strain SHM2 (second series), stronger effect = lower value 0.988 | S. cerevisiae deletion strains, locus YLR085C, strain ARP6, stronger effect = lower value 1.01 | S. cerevisiae deletion strains, locus YLR262C, strain YPT6, stronger effect = lower value 0.976 | S. cerevisiae deletion strains, locus YML094W, strain GIM5, stronger effect = lower value 0.958 | S. cerevisiae deletion strains, locus YMR219W, strain ESC1, stronger effect = lower value 1 | [4] 1 | [5] 0.996 | S. cerevisiae deletion strains, locus YNL298W, strain CLA4 (second series), stronger effect = lower value 0.982 | S. cerevisiae deletion strains, locus YNL322C, strain KRE1, stronger effect = lower value 0.994 | S. cerevisiae deletion strains, locus YNR030W, strain Alg12, stronger effect = lower value 0.982 | [6] 0.953 | S. cerevisiae deletion strains, locus YPL241C, strain CIN2, stronger effect = lower value 1.06 | S. cerevisiae deletion strains, locus YPR135W, strain CTF4, stronger effect = lower value 0.874 | S. cerevisiae strains, strain wild type, stronger effect = lower value 0.985

c1ccc2sc(C3(N4CCCCC4)CCCCC3)cc2c1
inactive: [1] 0.964 | S. cerevisiae deletion strains, locus YAL040C, strain CLN3, stronger effect = lower value 1.01 | S. cerevisiae deletion strains, locus YCL061C, strain MRC1 (second series), stronger effect = lower value 0.995 | [2] 1 | S. cerevisiae deletion strains, locus YDR363W, strain ESC2, stronger effect = lower value 0.937 | S. cerevisiae deletion strains, locus YER002W, strain NOP16, stronger effect = lower value 1.01 | [3] 0.983 | S. cerevisiae deletion strains, locus YGR229C, strain SMI1, stronger effect = lower value 0.93 | [4] 1 | S. cerevisiae deletion strains, locus YMR307W, strain GAS1, stronger effect = lower value 0.976 | S. cerevisiae deletion strains, locus YNL128W, strain TEP1, stronger effect = lower value 0.988 | [5] 1.01 | S. cerevisiae deletion strains, locus YNL175C, strain NOP13, stronger effect = lower value 1.03 | S. cerevisiae deletion strains, locus YNL197C, strain WHI3, stronger effect = lower value 0.986 | S. cerevisiae deletion strains, locus YNL224C, strain SQS1, stronger effect = lower value 1 | S. cerevisiae deletion strains, locus YOR083W, strain WHI5 (second series), stronger effect = lower value 1.04 | [6] 0.907
